Reference: PubChem BioAssay
Activity calls are given as the source filed them.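 The calls were made as follows, unless noted: active = duplicate-averaged activation above buffer control mean plus 5 SD of those controls; inactive = the rest.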

Legend:
[1] = nonspecific flux increase, KCNQ1-free cells – parental CHO cells, counter-screen for KCNQ1 potentiator project (AID 493006); conditions: parental CHO-K1 cells, FluxOR thallium flux, at 10 µM; hits give high values;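 as to activation: fluorescence ratio of max minus min over baseline after K+ and Tl+ depolarization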
[2] = molecular target: Potassium voltage-gated channel subfamily KQT member 1 (Homo sapiens) (UniProt P51787); test: enhancement of KCNQ1 channel thallium flux – FluxOR thallium flux, CHO cells, duplicates, confirmation (AID 493007;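 active = potentiation averaged over duplicate wells exceeding buffer-only control mean by more than 3 SD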;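 as to outcome: cells depolarized by a potassium plus thallium sulfate stimulus after compound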;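 as to potentiation: 0% = buffer-only wells and 100% = R-L3 activator control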); conditions: KCNQ1 cell line, FluxOR thallium flux fluorescence, at 10 µM; hits give high values, % of reference activator effect, buffer zero
Potassium voltage-gated channel subfamily KQT member 1 (Homo sapiens), sequence (P51787 whole entry, looked up): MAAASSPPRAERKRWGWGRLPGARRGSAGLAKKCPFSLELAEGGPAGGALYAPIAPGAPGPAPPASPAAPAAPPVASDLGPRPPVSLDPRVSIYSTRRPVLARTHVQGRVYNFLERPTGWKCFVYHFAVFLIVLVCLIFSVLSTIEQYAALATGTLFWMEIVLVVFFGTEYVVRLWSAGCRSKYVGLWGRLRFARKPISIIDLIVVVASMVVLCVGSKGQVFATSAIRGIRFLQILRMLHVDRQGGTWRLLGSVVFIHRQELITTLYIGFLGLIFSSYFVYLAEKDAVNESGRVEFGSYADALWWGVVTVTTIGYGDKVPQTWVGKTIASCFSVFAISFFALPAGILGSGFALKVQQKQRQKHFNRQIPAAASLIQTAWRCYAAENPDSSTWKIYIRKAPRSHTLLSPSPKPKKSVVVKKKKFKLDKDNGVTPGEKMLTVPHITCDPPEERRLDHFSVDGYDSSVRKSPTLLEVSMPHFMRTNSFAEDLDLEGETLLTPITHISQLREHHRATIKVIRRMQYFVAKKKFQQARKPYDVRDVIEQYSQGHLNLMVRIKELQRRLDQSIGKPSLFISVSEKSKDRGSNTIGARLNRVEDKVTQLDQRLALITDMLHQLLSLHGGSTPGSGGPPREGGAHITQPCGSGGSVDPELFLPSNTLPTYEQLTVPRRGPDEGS

[3] = molecular target: Potassium voltage-gated channel subfamily KQT member 2 (Rattus norvegicus) (UniProt O88943); test: KCNQ2 thallium flux enhancement – KCNQ2-CHO-K1 cells, selectivity assay for KCNQ1 potentiator project (AID 493009;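 active = mean duplicate potentiation above the buffer control mean plus 5 SD of buffer wells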;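 also: assay conditions were tuned for KCNQ1 rather than KCNQ2 modulators; signal is max minus min fluorescence divided by baseline after thallium stimulus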); conditions: FluxOR thallium flux fluorescence, at 10 µM; hits give high values, scaled: buffer 0, activator control 100
Potassium voltage-gated channel subfamily KQT member 2 (Rattus norvegicus), sequence (O88943 whole entry, looked up): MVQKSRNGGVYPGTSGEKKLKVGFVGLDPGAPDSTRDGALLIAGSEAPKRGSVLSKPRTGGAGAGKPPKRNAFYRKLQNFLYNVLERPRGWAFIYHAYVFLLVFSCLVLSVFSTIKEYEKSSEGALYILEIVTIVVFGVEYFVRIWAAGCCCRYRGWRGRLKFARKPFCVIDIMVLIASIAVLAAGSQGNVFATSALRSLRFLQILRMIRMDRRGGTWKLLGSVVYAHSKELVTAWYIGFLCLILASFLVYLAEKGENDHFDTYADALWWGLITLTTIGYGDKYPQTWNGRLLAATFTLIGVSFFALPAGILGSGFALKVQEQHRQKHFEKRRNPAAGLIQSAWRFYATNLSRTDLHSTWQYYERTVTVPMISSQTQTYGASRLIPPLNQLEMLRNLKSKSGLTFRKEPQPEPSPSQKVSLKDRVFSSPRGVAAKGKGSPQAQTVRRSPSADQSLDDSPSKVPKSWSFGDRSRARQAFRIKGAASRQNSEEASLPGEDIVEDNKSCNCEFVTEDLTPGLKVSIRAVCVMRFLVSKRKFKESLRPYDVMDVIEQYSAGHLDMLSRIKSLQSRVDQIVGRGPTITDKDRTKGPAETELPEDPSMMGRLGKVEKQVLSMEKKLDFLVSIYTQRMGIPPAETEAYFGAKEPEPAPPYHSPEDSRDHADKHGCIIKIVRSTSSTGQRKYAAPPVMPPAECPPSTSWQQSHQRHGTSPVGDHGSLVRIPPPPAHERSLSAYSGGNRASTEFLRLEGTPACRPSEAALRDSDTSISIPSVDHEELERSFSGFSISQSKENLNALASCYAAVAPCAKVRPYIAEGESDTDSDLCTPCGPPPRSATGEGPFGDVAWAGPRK

[4] = molecular target: Potassium voltage-gated channel subfamily KQT member 1 (Homo sapiens) (UniProt P51787); test: KCNQ1 activators by electrophysiology – IonWorks patch clamp, KCNQ1-CHO cells, orthogonal assay for KCNQ1 potentiator project, confirmation (AID 493184;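 active = current rise at least 3 SD above the untreated control mean in each of two repeat wells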;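 as to current potentiation: percent change of the same well's current before compound addition so 0% = no change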); conditions: automated patch clamp current, at 10 µM; hits give high values

| Compound | activation [1] | potentiation [2] | potentiation [3] | current potentiation [4] | outcome [1] | outcome [2] | outcome [3] | outcome [4] |
| --- | --- | --- | --- | --- | --- | --- | --- | --- |
| O=C(Nc1nnc(-c2ccc3c(c2)CCCC3)o1)c1c(F)cccc1F | 148% (active) | 25% (active) | 182% (active) | 20.7% (active) | – | – | – | – |
| O=C(CSc1nc2cc(Cl)ccc2s1)c1cc2ccccc2o1 | – | – | – | – | inactive | inactive | inactive | inactive |
| CC1CCCCC1NC(=S)NC(=O)c1cccs1 (stereo unspecified) | 181% (active) | 100% (active) | 300% (active) | – | – | – | – | inactive |
| Cc1cc(O)ccc1N=Cc1c(C(F)(F)F)[nH][nH]c1=O | – | – | – | – | inactive | inactive | inactive | inactive |
| CCCN(CCC)CCNC(=O)Cn1cnc2sc(C)c(S(=O)(=O)N3CCOCC3)c2c1=O | – | – | – | – | inactive | inactive | inactive | inactive |
| CC(C)C(=O)Nc1c(-c2ccccc2F)c(=O)c2ccccc2n1C | – | – | – | – | inactive | inactive | inactive | inactive |
| CCCc1cc(-c2n[nH]c(=S)n2C(C)c2ccccc2)cs1 (stereo unspecified) | 139% (active) | 37% (active) | – | – | – | – | inactive | inactive |
| COc1ccc(NC(=S)N2CCC(C(O)(c3ccccc3)c3ccccc3)CC2)cc1 | – | – | 186% (active) | – | inactive | inactive | – | inactive |
| CCSC(=S)c1c(C)[nH]n(-c2ccccc2)c1=O | 164% (active) | 30% (active) | 184% (active) | – | – | – | – | inactive |
| CCCCN(CCCC)c1cn[nH]c(=O)c1Cl | – | – | – | – | inactive | inactive | inactive | inactive |
| O=[N+]([O-])c1cc(CN2CCCC2)ccc1Sc1ccc(Cl)cc1 | – | – | – | – | inactive | inactive | inactive | inactive |
| CC(C)c1ccc(/C=C2\SC(N3CCOCC3)=NC2=O)cc1 | – | – | 146% (active) | – | inactive | inactive | – | inactive |
| CC1(C)Cc2c(sc3[nH]c(=S)n(Cc4ccccc4)c(=O)c23)CO1 | 191% (active) | 63% (active) | 198% (active) | – | – | – | – | inactive |
| CCOc1ccc(/C=C2/SC(=O)NC2=S)cc1 | 425% (active) | 138% (active) | 379% (active) | – | – | – | – | inactive |
| S=c1[nH]nc(-c2cccs2)n1/N=C/c1c(Cl)cccc1Cl | – | 30% (active) | 196% (active) | – | inactive | – | – | inactive |
| CC(C)Cn1c(=O)c(C(=O)N/N=C/c2cccc(F)c2)c(O)c2ccccc21 | – | – | – | – | inactive | inactive | inactive | inactive |
| COc1ccccc1C(=O)NNC(=O)C(=O)NC(C)(C)C | 185% (active) | 68% (active) | 246% (active) | – | – | – | – | inactive |
| O=C(NC(=S)N1CCN(c2ccc(Cl)cc2[N+](=O)[O-])CC1)c1cccs1 | 188% (active) | 61% (active) | 244% (active) | – | – | – | – | inactive |
| N#Cc1ccccc1Oc1ccccc1C=O | 143% (active) | 39.5% (active) | 160% (active) | – | – | – | – | inactive |
| CN(C)CCNC(=O)c1ccc2c(=O)n(Cc3ccc(Cl)cc3)c(=S)[nH]c2c1 | – | 25% (active) | 149% (active) | – | inactive | – | – | inactive |
| Cc1ccc(S(=O)(=O)NN2C(=O)/C(=C/c3cccs3)SC2=S)cc1 | 163% (active) | 22.5% (active) | 159% (active) | – | – | – | – | inactive |
| CC1CCC(n2c(=S)[nH]c3ccccc3c2=O)CC1 (stereo unspecified) | 234% (active) | 70% (active) | 243% (active) | – | – | – | – | inactive |
| Cc1ccc(C(=O)OCC(=O)N(C)c2ccccc2)cc1C | 397% (active) | 252% (active) | 405% (active) | – | – | – | – | inactive |

| Compound | activation [1] | potentiation [2] | potentiation [3] | current potentiation [4] | outcome [1] | outcome [2] | outcome [3] | outcome [4] |
| --- | --- | --- | --- | --- | --- | --- | --- | --- |
| OC[C@H]1O[C@H](OC[C@H]2O[C@H](OC[C@H]3O[C@H](O[C@]4(CO)O[C@H](CO)[C@@H](O)[C@@H]4O)[C@H](O)[C@@H](O)[C@@H]3O)[C@H](O)[C@@H](O)[C@H]2O)[C@H](O)[C@@H](O)[C@H]1O | – | – | – | – | inactive | inactive | inactive | inactive |
| O=C(COc1ccccc1)N1CCN(S(=O)(=O)c2cccs2)CC1 | – | – | – | – | inactive | inactive | inactive | inactive |
| O=C(CN1C(=O)COc2ccccc21)N(Cc1cccnc1)Cc1cccc(F)c1 | – | – | – | – | inactive | inactive | inactive | inactive |
| Oc1c(Br)cc(Br)cc1C=Nc1cccc2ncccc12 | 166% (active) | – | – | – | – | inactive | inactive | inactive |
| Cc1sc(N/N=C/c2ccco2)nc1-c1ccccc1 | – | – | – | – | inactive | inactive | inactive | inactive |
| O=c1[nH]cc(-c2ccccc2)c(=O)[nH]1 | – | – | – | – | inactive | inactive | inactive | inactive |
| CCOc1ccc(NC(=O)Cn2nnc(-c3ccccc3NC(=O)c3cccs3)n2)cc1 | – | – | – | – | inactive | inactive | inactive | inactive |
| Cc1sc2nc[nH]c(=S)c2c1-c1ccccc1 | 289% (active) | 93.5% (active) | 304% (active) | – | – | – | – | inactive |
| Oc1c(N=NC(=S)Nc2ccccc2F)c2ccccc2n1Cc1ccccc1F | 142% (active) | 64% (active) | 169% (active) | – | – | – | – | inactive |
| Cc1c(CN2CCN(C)C(CCO)C2)[nH]c2c(Cl)cccc12 (stereo unspecified) | – | – | – | – | inactive | inactive | inactive | inactive |
| O=C(N/N=C/c1ccccn1)c1cc(Br)ccc1O | 147% (active) | 24% (active) | 182% (active) | – | – | – | – | inactive |
| Oc1ccc(N=Nc2ccc3c(c2)OCCO3)c2ncccc12 | 310% (active) | 116% (active) | 352% (active) | – | – | – | – | inactive |
| CC(C)CSc1n[nH]c(=S)s1 | – | – | 145% (active) | – | inactive | inactive | – | inactive |
| NC(=O)COC(=O)c1ccccc1Nc1ccc(SC(F)F)cc1 | – | 26% (active) | 147% (active) | – | inactive | – | – | inactive |
| CC(C)C1=NN(C(=O)c2ccccc2)C(O)(C(C)(C)C)C1 (stereo unspecified) | – | – | – | – | inactive | inactive | inactive | inactive |
| Clc1ccc(C(c2ccccc2)N2CCNCC2)cc1 (stereo unspecified) | – | – | – | – | inactive | inactive | inactive | inactive |
| CCCNC(=O)C(=O)N/N=C/c1cccs1 | – | 24.5% (active) | – | – | inactive | – | inactive | inactive |
| C1=Nc2ccccc2CN1c1ccccc1 | – | – | – | – | inactive | inactive | inactive | inactive |
| COC(=O)c1cc2c(ccc3ccccc32)oc1=O | – | – | – | – | inactive | inactive | inactive | inactive |
| COc1ccc(NC(=O)C(=O)NNC(=O)C(C)Oc2ccc(Cl)cc2Cl)cc1 (stereo unspecified) | 481% (active) | 177% (active) | 492% (active) | – | – | – | – | inactive |
| CC/C(=N/NC(=O)c1ccc(Br)o1)c1ccc(Cl)cc1 | – | – | – | – | inactive | inactive | inactive | inactive |
| COc1ccc(OCC(=O)N2CCCC2=O)c([N+](=O)[O-])c1 | – | – | – | – | inactive | inactive | inactive | inactive |
| COc1cc(CN2CCC(C)CC2)ccc1OCc1ccccc1 | 292% (active) | 90% (active) | 300% (active) | – | – | – | – | inactive |

| Compound | activation [1] | potentiation [2] | potentiation [3] | current potentiation [4] | outcome [1] | outcome [2] | outcome [3] | outcome [4] |
| --- | --- | --- | --- | --- | --- | --- | --- | --- |
| COCCn1c(=S)[nH]c2sc3c(c2c1=O)CCCC3 | 325% (active) | 106% (active) | 312% (active) | – | – | – | – | inactive |
| COc1ccc(CN(C)CC(=O)Nc2ccc(Cl)cc2C(F)(F)F)c(OC)c1 | – | 37.5% (active) | – | – | inactive | – | inactive | inactive |
| COC(=O)C1=C(C)Nc2nnnn2C1c1ccc(Cl)cc1Cl (stereo unspecified) | – | – | – | – | inactive | inactive | inactive | inactive |
| CC(=O)Oc1c(-c2ccc(Br)o2)oc2ccccc2c1=O | 480% (active) | 109% (active) | 482% (active) | – | – | – | – | inactive |
| CC1(C)CC(=O)C2=C(C1)c1c(ccc3ccccc13)NC2c1cc([N+](=O)[O-])cc([N+](=O)[O-])c1O (stereo unspecified) | – | – | – | – | inactive | inactive | inactive | inactive |
| Cn1cccc1/C=N/n1c(-c2ccc(C(C)(C)C)cc2)n[nH]c1=S | – | 266% (active) | – | – | inactive | – | inactive | inactive |
| N#C/C(=C\c1ccc(-c2ccccc2Cl)o1)C(=O)Nc1nc2ccccc2s1 | – | – | – | – | inactive | inactive | inactive | inactive |
| O=c1c2ccccc2[nH]c(=S)n1CCc1ccccc1 | 159% (active) | – | – | – | – | inactive | inactive | inactive |
| COc1cccc(C(=O)NC(=S)Nc2ccc3c4c(cccc24)CC3)c1 | – | 25.5% (active) | – | – | inactive | – | inactive | inactive |
| O=C(c1cc(COc2ccc3ncccc3c2)on1)N1CCCC(O)C1 (stereo unspecified) | – | – | – | – | inactive | inactive | inactive | inactive |
| Nc1ccc(C2(c3ccc(N)cc3)OC(=O)c3ccccc32)cc1 | – | – | – | – | inactive | inactive | inactive | inactive |
| CC(C)(C)NC(=O)C(=O)NNC(=O)C12CC3CC(CC(C3)C1)C2 | 178% (active) | 40% (active) | 192% (active) | – | – | – | – | inactive |
| COC(=O)c1c(NC(=S)Nc2ccccc2Cl)sc(C)c1C | – | – | – | – | inactive | inactive | inactive | inactive |
| C=CCn1c(-c2cc(-c3ccc(C)cc3)nc3ccccc23)n[nH]c1=S | 138% (active) | 108% (active) | 170% (active) | – | – | – | – | inactive |
| Cc1ccc2nc3c(cc(C(=O)NCC4CCCO4)c(=N)n3C3CCCC3)c(=O)n2c1 (stereo unspecified) | – | – | – | – | inactive | inactive | inactive | inactive |
| CCCCn1c(SCC(=O)/C(C#N)=C(\C)N)nc2ccccc2c1=O | – | – | – | – | inactive | inactive | inactive | inactive |
| CCOC(=O)NC(=S)Nc1ccc(C(C)(C)C)cc1 | – | 20% (active) | – | – | inactive | – | inactive | inactive |
| COc1cc(Br)cc(C=Nc2cccc(C(F)(F)F)c2)c1O | – | – | – | – | inactive | inactive | inactive | inactive |
| O=C1CCC(C(=O)N2CCSCC2)CN1Cc1cccc(C(F)(F)F)c1 (stereo unspecified) | – | – | – | – | inactive | inactive | inactive | inactive |
| CC(C)(C)C1CCc2c(sc(NC(=O)C3CC=CCC3C(=O)O)c2C#N)C1 (stereo unspecified) | 178% (active) | 53% (active) | 184% (active) | – | – | – | – | inactive |
| O=C(/C=C/c1ccco1)NC(=S)Nc1ccccc1O | – | – | – | – | inactive | inactive | inactive | inactive |
| COc1cccc(-c2cn(-c3cccc(C(F)(F)F)c3)c(=S)[nH]2)c1 | – | – | – | – | inactive | inactive | inactive | inactive |
| COc1ccc(NC(=O)C(=O)NNC(=O)c2cccs2)cc1 | 177% (active) | 24.5% (active) | 187% (active) | – | – | – | – | inactive |
